# A1 inh = inhibitors of the anti-apoptotic protein A1, read as caspase activation. MEF A1-2A-BIM cells, Caspase-Glo 3/7 luminescence, 3 h; percent of clofoctol response, vehicle zero. caspase activation, % (test concentration not listed). 330,000 tested, 0.066% active;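 active = over half of replicate activation scores above 10%, or exactly half above 10 with the replicate mean above 10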
# Efflux pump inh = blocks antifungal efflux pumps in multiplex yeast assay; S. cerevisiae Candida pump triplex, Nile Red efflux; inhibition, % at 10 µM; 330,000 tested, 0.44% active;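 active = plate passing quality check with inhibition over a set limit, or well fluorescence over plate mean plus 4 SD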;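 note: Nile Red retained in pooled yeast measured as flow cytometry median fluorescence; higher means more Nile Red kept so more efflux inhibition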
# AHR activator = activators of human aryl hydrocarbon receptor | AHR-responsive luciferase reporter cells, luminescence | activation, % at 5 µM | 320,000 tested, 2.5% active | AID 2796; in the data active = activation above about 47%
# VLA-4 inh = inhibition in a human VLA-4 binding assay | inhibition, % (about 7 µM as worked out from the volumes in the protocol) | 330,000 tested, 0.2% active | AID 2557 | VLA-4 expressing cells, ligand binding flow cytometry; in the data active = inhibition above about 50%
# SUMO Mot1 rescue = inhibitors of SUMOylation pathway: yeast Mot1-301 growth rescue | S. cerevisiae Mot1-301 growth rescue, ATP luminescence, 38.5C; percent above DMSO median, 100 means doubled | growth rescue, % at 18.8 µM | 320,000 tested, 1% active;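 active = every valid replicate shows activation above 250% relative to neutral control wells; inactive = the rest, any valid replicate at or below 250%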
# ALR inh = inhibitors of human sulfhydryl oxidase ALR. AID 485317. 290,000 tested, 3.8% active. purified ALR, DTT oxidation, H2O2 HRP-luminol luminescence. inhibition, % (concentration not given with the values). P55789;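 active = mean replicate inhibition above about 79%, with every replicate also reaching it, limit read from the data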
# Target sequence (P55789 whole entry, looked up): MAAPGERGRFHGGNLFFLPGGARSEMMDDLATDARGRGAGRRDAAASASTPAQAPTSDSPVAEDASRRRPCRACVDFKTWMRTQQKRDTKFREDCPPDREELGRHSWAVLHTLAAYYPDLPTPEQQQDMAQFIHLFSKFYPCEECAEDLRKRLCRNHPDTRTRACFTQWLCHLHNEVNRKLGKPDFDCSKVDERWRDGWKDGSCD
# A number is an active result; - = inactive; ? = inconclusive; . = no result given. In the library only some 7.2% were active in any assay of this set; here they are far more common.
SMILES,A1 inh,Efflux pump inh,AHR activator,VLA-4 inh,SUMO Mot1 rescue,ALR inh
Cc1cc(C(=O)CSc2ncnc3ccccc23)c(C)n1C1CC1,-,-,-,-,-,98
Oc1[nH]c2ccc(Br)cc2c1N=NC(=S)N1CCOCC1,-,-,-,-,-,99
CC(C)Cn1c(SCC(=O)N2CCOCC2)nc2ccccc2c1=O,.,-,-,-,.,.
CCCCNc1c(-c2ccc(-c3cccc(Cl)c3)cc2)nc2ccccn12,-,-,55.8,-,-,.
CC(C)(C)[C@H]1COC(=O)CCC/C=C/C[C@H](CC(=O)N(CCO)Cc2ccccc2)C(=O)N1,-,-,-,-,-,-
O=C(COC(=O)c1ccccc1Cl)NCc1ccco1,?,-,-,-,-,-
Cn1c(=O)c(-c2ccccc2)nc2ccccc21,-,-,55,-,-,-
CN(C)CCCN(C(=O)c1cc2cc([N+](=O)[O-])ccc2s1)c1nc2cc3c(cc2s1)OCCO3,8.4,-,-,-,-,-
C/C=N\NC(=O)COc1cc(C)ccc1C,-,-,-,-,-,-
O=C1CSC(c2cccnc2)N1c1ccccc1 (stereo not given),-,-,-,-,-,96
CCOC(=O)N1CCN(C(=O)c2cccn3c(=O)c4c5c(sc4nc23)CCCC5)CC1,-,-,-,-,-,-
O=C(CC(SCCO)c1ccc(F)cc1)c1ccco1 (stereo not given),-,-,-,-,.,89
Cc1cccc(Nc2cc(=O)n(C)c(=O)[nH]2)c1,-,-,-,-,-,-
O=C(c1ccc(S(=O)(=O)N2CCCCC2)cc1)N1CCN=C1SCc1cccnc1,.,-,-,-,.,.
O=C(O)c1ccccc1Nc1ccccc1C(=O)O,.,-,-,-,.,.
CSC(=NC#N)N1CCN(c2ccc(Cl)cc2)CC1,-,-,73,-,.,97
Cc1ccn2c(NC3CCCCC3)c(C)nc2c1,-,-,-,-,-,95
O=c1cc(-c2ccc(O)c(O)c2)oc2cc(O)cc(O)c12,-,-,-,-,-,?
COc1ccc(N=Nc2[nH]c3ccc(C)cc3c2O)cc1,-,-,69,-,-,-
O=C(N/N=C/c1cccc([N+](=O)[O-])c1)c1cc(-c2ccc3c4c(cccc24)CC3)n[nH]1,-,-,51,-,-,-
O=C(Nc1ncnc2sc3c(c12)CCCCC3)c1ccco1,-,-,-,-,.,97
O=C(Cc1ccc(S(=O)(=O)N2CCOCC2)s1)Nc1cc(Cl)ccc1Cl,-,-,91.7,-,-,-
O=C(NCC1CC1)Nc1cccs1,-,-,-,-,-,99
O=C(Nc1ccc(Br)cn1)c1ccc2ccccc2c1,-,-,48,-,-,-
CCOc1cc(/C=C2/N=C(C)C(C(=O)OC)=C2O)ccc1O,-,-,-,-,-,99
SMILES,A1 inh,Efflux pump inh,AHR activator,VLA-4 inh,SUMO Mot1 rescue,ALR inh
O=C1COc2ccc(C(=O)COC(=O)CNS(=O)(=O)c3cccc(F)c3)cc2N1,-,-,-,-,-,-
Cc1nc(C(=O)N(C)C)nn1-c1cc(Cl)ccc1Cl,-,-,-,-,-,-
COc1ccc(COc2ccc3c(C)cc(=O)oc3c2)cc1,-,-,-,-,-,-
Cc1ccc(NC(=O)CSc2nc(NS(=O)(=O)c3ccc(C)cc3)cc(=O)[nH]2)cc1,-,-,-,-,-,98
CC(C)Oc1ccc(C2C(C#N)=C(N)Oc3c2oc(CO)cc3=O)cc1 (stereo not given),-,-,-,-,-,-
O=C(C1CCCCC1)N1CCN=C1SCc1cccnc1,-,-,-,-,-,100
CCCOC(=O)Nc1ccc(N2CCCCC2)cc1,-,-,-,-,-,97.1
O=C(/C=C/c1ccco1)NC(=S)Nc1ccccn1,-,-,66,-,-,99
COc1ccc(N(CC(=O)Nc2ccc3c(c2)OCO3)S(=O)(=O)c2ccccc2)cc1,-,-,-,-,-,-
CC(=O)c1ccc(N2CCN(C(=O)CCCn3c(=S)[nH]c4cc5c(cc4c3=O)OCO5)CC2)cc1,-,-,-,-,298,-
O=C(CSc1nc2cc(Cl)ccc2s1)Nc1cccc(S(=O)(=O)N2CCOCC2)c1,-,-,-,-,-,.
CCCCCCCCCn1c2c(c(=N)c3c1CCC3)CCC2,-,-,-,-,483,-
Cc1ccc(S(=O)(=O)NNC(=O)c2ccc(O)cc2)cc1,-,-,-,-,-,96.9
O=C(CSc1nnc(-c2cccnc2)n1Cc1ccco1)c1ccccc1,-,-,-,-,-,-
O=C1CCC(C(=O)N2CCCC2)CN1Cc1cccc(C(F)(F)F)c1 (stereo not given),-,-,-,-,-,-

# Screening results: PubChem, several laboratories
